# According to PubChem BioAssay (NCATS):
# Values joined by “and” are separate entries in the source; they are usually repeats but may differ in a detail not shown here. Equal values may be shown once. Records with an inconclusive call do not appear. A call without a number means that no potency is given here. Values without a mark were called inactive. Active and inactive are the calls of the source. Unless noted, calls come from the whole dose curve; as a rule, active = well fitted curve in the direction sought with a large enough effect; inconclusive = small, poorly fitted or top-dose-only effect, or another doubt; inactive = no such curve, though single readings can be large; an effect the other way counts as inactive or inconclusive.
# Assays:
# [1] = target: Cellular tumor antigen p53 (Homo sapiens) (UniProt P04637); assay: Primary qHTS for small molecule compounds that upregulate eGFP-tagged delta133p53alpha (in N-terminal) cells. (AID 2060322); settings: NCI-H358 eGFP-delta133p53alpha fluorescence, 24 h; activation: active compounds read high; note: series mostly up to about 56 µM; nearly all actives have a fitted effect of over 75% in size
# In short: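 NCI-H358 cells pre-induced 24 h with 10 ng/ml doxycycline to express N-terminal eGFP-delta133p53alpha, then dosed 24 h at 37C without doxycycline; fixed, Hoechst-stained, GFP intensity by laser scanning cytometry, normalized to DMSO (0%) and 57.5 uM 5-azacytidine (100%).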
# [2] = target: Aldehyde dehydrogenase, mitochondrial (Homo sapiens) (UniProt P05091); assay: qHTS for Inhibitors of the Aldehyde Dehydrogenase Family (ALDH2) Validation screens (AID 2061302; active = well fitted inhibition curve with a large enough effect; title and protocol of this record describe different tests)
# [3] = target: Cellular tumor antigen p53 (Homo sapiens) (UniProt P04637); assay: Primary qHTS for small molecule compounds that upregulate eGFP-tagged delta133p53alpha (in C-terminal) cells. (AID 2060324)
# In short: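 C-terminal eGFP-tagged delta133p53alpha NCI-H358 line; dox-induced (100 ng/ml, 24 h) then plated without dox; compounds pinned in titration, 24 h 37 °C/5% CO2; PFA fix, Hoechst nuclei; GFP by LSC.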
# [4] = target: Aldehyde dehydrogenase, mitochondrial (Homo sapiens) (UniProt P05091); assay: qHTS for Inhibitors of the Aldehyde Dehydrogenase Family (ALDH2) Confirmatory screens (AID 2061303; active = well fitted inhibition curve with a large enough effect; title and protocol of this record describe different tests; note: nearly all actives have a fitted effect of over 45% in size)
# [5] = qHTS for Inhibitors of the Aldehyde Dehydrogenase Family (ALDH1A2, ALDH1A3, ALDH2, ALDH3A1) (AID 2061307); note: nearly all actives have a fitted effect of over 50% in size; for potency: test system not described further here; potency is the fitted concentration of half-maximal effect
# [6] = target: Retinaldehyde dehydrogenase 3 (Homo sapiens) (UniProt P47895); assay: qHTS for Inhibitors of the Aldehyde Dehydrogenase Family (ALDH1A3) Confirmatory screens (AID 2061311); note: potency is the fitted concentration of half-maximal effect; nearly all actives have a fitted effect of over 60% in size
# [7] = target: Retinaldehyde dehydrogenase 3 (Homo sapiens) (UniProt P47895); assay: qHTS for Inhibitors of the Aldehyde Dehydrogenase Family (ALDH1A3) Validation screen (AID 2061312); note: nearly all actives have a fitted effect of over 45% in size
# [8] = target: Retinal dehydrogenase 2 (Homo sapiens) (UniProt O94788); assay: qHTS for Inhibitors of the Aldehyde Dehydrogenase Family (ALDH1A2) Confirmation screens (AID 2061314); note: nearly all actives have a fitted effect of over 65% in size; note: potency is the fitted concentration of half-maximal effect
# [9] = target: Aldehyde dehydrogenase 1A1 (Homo sapiens) (UniProt P00352); assay: qHTS for Inhibitors of the Aldehyde Dehydrogenase Family (ALDH1A1) Confirmatory screens (AID 2061316); note: nearly all actives have a fitted effect of over 65% in size; note: potency is the fitted concentration of half-maximal effect
# [10] = BET inhibitor-based combinations targeting novel dependencies in MECOM-rearranged (r) AML: OCI-AML3 cell line (AID 2202232); settings: Potency: OCI-AML3 viability; note: series mostly up to about 46 µM; nearly all actives have a fitted effect of over 35% in size
# In short: (§1)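 500 cells/well; 11-pt dose curve; 48 h, standard incubator; CellTiter-Glo luminescence after 15 min RT; DMSO/empty-well normalization; AUC plus Z-AUC (mean-centered within each line).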
# [11] = BET inhibitor-based combinations targeting novel dependencies in MECOM-rearranged (r) AML: MV-4-11 cell line (AID 2202233); note: nearly all actives have a fitted effect of over 45% in size
# In short: (§2)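 Cells were plated at 500 per well and exposed to each drug across an 11-point dose range for 48 hr at standard incubator conditions. Viability was read by CellTiter-Glo luminescence, and activity was expressed as AUC and per-cell-line Z-transformed AUC.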
# [12] = BET inhibitor-based combinations targeting novel dependencies in MECOM-rearranged (r) AML: HNT-34 cell line (AID 2202234); note: nearly all actives have a fitted effect of over 35% in size; note: potency is the fitted concentration of half-maximal effect
# In short: as §2
# [13] = BET inhibitor-based combinations targeting novel dependencies in MECOM-rearranged (r) AML: UCSD-AML1 cell line (AID 2202235); note: series mostly up to about 46 µM; nearly all actives have a fitted effect of over 40% in size
# In short: as §2
# [14] = BET inhibitor-based combinations targeting novel dependencies in MECOM-rearranged (r) AML: AML-191 cell line (AID 2202236; note: nearly all actives have a fitted effect of over 35% in size)
# In short: as §1
# [15] = BET inhibitor-based combinations targeting novel dependencies in MECOM-rearranged (r) AML: AML-194 cell line (AID 2202237; note: nearly all actives have a fitted effect of over 40% in size)
# In short: as §1
# [16] = BET inhibitor-based combinations targeting novel dependencies in MECOM-rearranged (r) AML: SET-2 cell line (AID 2202231); settings: SET-2 AML cells viability, CellTiter-Glo luminescence, 48 h; viability: active compounds read low, series mostly up to about 46 µM; note: nearly all actives have a fitted effect of over 35% in size
# In short: as §1
# Chain of Cellular tumor antigen p53 (Homo sapiens) (P04637 whole entry, looked up): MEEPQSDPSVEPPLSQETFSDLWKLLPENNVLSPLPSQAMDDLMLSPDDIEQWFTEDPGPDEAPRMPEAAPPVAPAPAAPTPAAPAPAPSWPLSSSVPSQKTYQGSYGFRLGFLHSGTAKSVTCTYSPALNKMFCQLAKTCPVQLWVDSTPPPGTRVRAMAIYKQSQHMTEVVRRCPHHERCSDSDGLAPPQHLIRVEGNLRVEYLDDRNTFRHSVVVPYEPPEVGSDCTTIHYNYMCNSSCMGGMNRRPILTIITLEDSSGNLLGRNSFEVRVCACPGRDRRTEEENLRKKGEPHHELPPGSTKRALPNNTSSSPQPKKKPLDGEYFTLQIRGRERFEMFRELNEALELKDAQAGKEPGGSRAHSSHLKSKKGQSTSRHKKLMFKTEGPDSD
smiles,measurement,setting,value
Cc1cccc(/C=C/c2ccccc2)n1,activation,[1],-2.77%
same,Potency,[2],inactive
Cc1nc(N=Nc2cc(S(=O)(=O)O)c3cc([N+](=O)[O-])cc(S(=O)(=O)O)c3c2)c(COP(=O)(O)O)c(C=O)c1O,activation,[1],-72.9%
same,Potency,[3],inactive
same,Potency,[4],inactive
same,Potency,[5],inactive
same,Potency,[6],22.5 µM (active)
same,Potency,[7],inactive
same,Potency,[8],inactive
same,Potency,[9],inactive
CN1CCN(C2=Nc3ccccc3Oc3ccc(Cl)cc32)CC1,activation,[1],-10% and -16.8%
same,Potency,[3],inactive
same,Potency,[7],inactive
CC1(C)NC(=O)N(c2ccc([N+](=O)[O-])c(C(F)(F)F)c2)C1=O,activation,[1],-8.47% and -2.88% and -17.8%
same,Potency,[3],inactive
same,Potency,[7],inactive
same,Potency,[10],inactive
same,Potency,[11],inactive
same,Potency,[12],inactive
same,Potency,[13],inactive
same,Potency,[14],inactive
same,Potency,[15],inactive
O=C(c1cc(O)c(O)c([N+](=O)[O-])c1)c1ccccc1F,activation,[1],-61.3%
same,Potency,[3],inactive
same,Potency,[4],inactive
same,Potency,[6],3.18 µM (active)
same,Potency,[8],inactive
same,Potency,[9],12.7 µM (active)
CCCCC#Cc1nc(NC)c2ncn([C@@H]3O[C@H](CO)[C@@H](O)[C@H]3O)c2n1,activation,[1],-3.87%
same,Potency,[3],inactive
same,Potency,[4],inactive
same,Potency,[5],inactive
same,Potency,[8],inactive
same,Potency,[9],inactive
Cc1oncc1C(=O)Nc1ccc(C(F)(F)F)cc1,activation,[1],-3.35% and -18.5% and -19%
same,Potency,[3],inactive
same,Potency,[2],inactive
same,Potency,[12],16.6 µM (active)
same,Potency,[13],inactive
Cc1cccc(C)c1OCC(N)C(C)C (centres undefined),activation,[1],-8.7%
same,Potency,[3],inactive
same,Potency,[4],inactive
same,Potency,[5],inactive
same,Potency,[8],inactive
Brc1c(NC2=NCCN2)ccc2nccnc12,activation,[1],-0.565% and -20%
same,Potency,[3],inactive
same,Potency,[5],11.3 µM (active)
same,Potency,[6],5.65 µM (active)
same,Potency,[8],8.96 µM (active)
same,Potency,[9],11.3 µM (active)
O=C1NC(=O)/C(=C/c2ccc3nccnc3c2)S1,activation,[1],18.2%
same,Potency,[3],inactive
same,viability,[16],113%
same,Potency,[11],inactive
same,Potency,[12],inactive
same,Potency,[13],inactive
same,Potency,[14],inactive
same,Potency,[15],inactive
CCN(CC)C(C)CN1c2ccccc2Sc2ccccc21 (centres undefined),activation,[1],-8.47% and -0.322%
same,Potency,[3],inactive
same,Potency,[7],inactive
c1ccc(C(NCc2cccnc2)(c2ccccc2)c2ccccc2)cc1,activation,[1],-2.89%
same,Potency,[3],inactive
same,Potency,[7],inactive
NS(=O)(=O)c1cccc2c1c([N+](=O)[O-])cc1nc(O)c(O)nc12,activation,[1],-8.06%
same,Potency,[3],inactive
same,Potency,[7],inactive
same,Potency,[8],25.2 µM (active)
same,Potency,[9],12.7 µM (active)
